The whole screen tested about 360,000 compounds, of which about 2,000 (0.56%) were called active. Inconclusive results (about 2%) are left out. The sample as a whole holds a higher share of actives than the screen did. Values without a mark were called inactive. Cut-off read from the data, not from the text of the source: active = activity change below about -65%; inconclusive = mostly about -30% to -63%; inactive = weaker than that.
Molecular target: Homeobox protein SIX1 (Homo sapiens) + Protein phosphatase EYA2 (Homo sapiens) (UniProt Q15475+O00167)
Sequence (O00167 whole entry, looked up): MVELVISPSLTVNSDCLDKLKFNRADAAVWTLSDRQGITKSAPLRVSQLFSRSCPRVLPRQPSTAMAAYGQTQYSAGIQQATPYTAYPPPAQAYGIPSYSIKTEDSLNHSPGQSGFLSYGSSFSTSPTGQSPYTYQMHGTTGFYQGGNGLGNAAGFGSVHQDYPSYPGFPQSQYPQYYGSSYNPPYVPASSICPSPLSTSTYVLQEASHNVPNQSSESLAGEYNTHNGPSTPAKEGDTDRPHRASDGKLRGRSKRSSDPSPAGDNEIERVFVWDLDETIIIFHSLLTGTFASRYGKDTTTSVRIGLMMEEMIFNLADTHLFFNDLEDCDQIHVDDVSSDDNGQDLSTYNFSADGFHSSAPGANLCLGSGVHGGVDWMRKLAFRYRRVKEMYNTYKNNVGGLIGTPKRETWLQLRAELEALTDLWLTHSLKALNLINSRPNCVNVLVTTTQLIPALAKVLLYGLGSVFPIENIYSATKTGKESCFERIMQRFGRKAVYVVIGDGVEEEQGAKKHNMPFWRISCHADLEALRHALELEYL
Sequence (Q15475 whole entry, looked up): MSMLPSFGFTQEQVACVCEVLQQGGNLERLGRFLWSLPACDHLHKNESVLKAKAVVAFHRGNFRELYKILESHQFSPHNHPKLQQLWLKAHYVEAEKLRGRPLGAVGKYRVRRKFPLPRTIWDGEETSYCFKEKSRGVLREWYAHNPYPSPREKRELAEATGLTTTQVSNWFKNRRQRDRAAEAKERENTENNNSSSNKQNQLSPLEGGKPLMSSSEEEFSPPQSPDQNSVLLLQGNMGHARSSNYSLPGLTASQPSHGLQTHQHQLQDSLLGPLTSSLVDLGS
Experiment: qHTS Assay for Inhibitors of the Six1/Eya2 Interaction
Details: AlphaScreen GST-Six1/His-Eya2 binding, biochemical; active compounds read low
Summary of the method: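 AlphaScreen with GST-Six1 and His-Eya2 (5X mix: 250 nM and 500 nM), glutathione donor and nickel acceptor beads; buffer 50 mM Tris pH 8.0, 300 mM NaCl, 1 mM TCEP; 1 h at 37 C in the dark.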
% is set by controls: 0 for no effect and ±100 for the full control effect.

SMILES | activity change
Oc1ccc(/C=N/Nc2nc(-c3ccccc3F)nc3ccccc23)c(O)c1 | -71.7% (active)
Cc1nc2c(OCc3ccc(Cl)cc3Cl)cccn2c1N(C)CC1CC1 | -5.16%
COc1cccc(/C=N\NC(=O)C2=NNC(=O)C2C)c1O (configuration not stated) | -90.9% (active)
Cc1ccc(NC(=O)CSc2nnc(CNC(=O)c3ccccc3F)o2)cc1Cl | 8.8%
CCOc1cccc(/C=N/NC(=S)NCCN2CCOCC2)c1O | -92.1% (active)
Cc1cc(NC(=O)CSc2ncc(C(F)(F)F)cc2Cl)no1 | 1.15%
O=C1c2cccc3cccc(c23)C(=O)N1CCCCCc1n[nH]c(=S)o1 | -80.1% (active)
COc1ccc(C(=O)NNC(=O)c2cc(C)[nH]n2)cc1 | 1.78%
NN=C(NN=Cc1ccccc1)c1ccccc1 | 15.8%
S=C(Nc1cccnc1)Nc1ccccn1 | 6.86%
CC(C)(C)NC(=O)C(CCc1ccccc1)n1c(=O)c(-c2ccccc2)nc2ccccc21 (configuration not stated) | 7.94%
O=C(CSc1nnc(-c2ccncc2)o1)Nc1cccc(Cl)c1 | -1.81%
COc1ccc(CC(=O)Nc2ccccc2NC(=O)c2ccco2)cc1OC | -2.61%
CCOc1ccc(CCN2C(=O)C(=O)N([C@@H](CC(C)C)CN3CCC[C@H]3CN3C(=O)C(=O)NC[C@@H]3Cc3ccccc3)C[C@@H]2CC(C)C)cc1 | -1.05%
COC(=O)[C@]12CCCCC=C1N(Cc1ccc3c(c1)OCO3)C(=O)[C@H](CC(=O)NCc1cccs1)C2 | -7.98%
O=C(CCC(=O)N/N=C/c1ccc(Br)o1)N/N=C/c1ccc(Br)o1 | 0.575%
CCOC(=O)c1ccc(N/C(=N/S(=O)(=O)c2ccccc2)c2ccccc2)cc1 | -27.6%
O=C(OCN1C(=O)c2ccccc2C1=O)/C(=C\c1ccco1)NC(=O)c1ccccc1 | -1.79%
Cc1c(NC(=O)CSc2nnc(-c3cccnc3)n2N)c(=O)n(-c2ccccc2)n1C | 10.2%
O=C(N[C@H]1CC[C@H](CC(=O)N2CCCCC2)O[C@@H]1CO)c1cccc(F)c1 | -8.77%
CCOc1ccc(C(CCc2ccccc2)NC(=O)c2ccc(OC)c(OC)c2)cc1OCC (configuration not stated) | -5.59%
CSCCC(NC(=O)c1ccco1)C(=O)Nc1cc(C)ccn1 (configuration not stated) | -1.3%
COc1ccccc1NC(=O)COC(=O)COc1ccccc1F | 6.13%
C/C(=N\NC(=O)Cc1ccc(Cl)cc1)c1ccccn1 | -85.5% (active)
CCCCOCCCNC(=O)C[C@@H]1C[C@@]2(C(=O)OCC)CCCC=C2N(CCC2=CCCCC2)C1=O | -13.6%
CC(C)CN1C(=O)CN(S(C)(=O)=O)CC1(C)C(=O)NCc1ccccc1 (configuration not stated) | 5.67%

SMILES | activity change
O=C(Oc1ccc(F)cc1)N1CCOCC1 | -1.89%
CCC(C(=O)NC(C)(C)C)n1c(-c2ccccc2)nc2ccccc21 (configuration not stated) | 2.19%
C/C(=N/Nc1ccc(Cl)cc1)c1cnnc(-c2ccccc2)n1 | 9.69%
O=C(N/N=C/c1cc([N+](=O)[O-])ccc1O)/C(=C\c1cccs1)NC(=O)c1ccccc1 | -90.3% (active)
N#Cc1ccc(OCC(=O)Nc2nc(-c3ccccn3)cs2)cc1 | -90% (active)
COC(=O)c1ccc(Nc2ncnc3sccc23)cc1 | -1.71%
Cc1ncc(CO)c(/C=N/NC(=O)c2cccc(S(=O)(=O)N3CCCC3)c2)c1O | -82.4% (active)
COc1ccc(CC(N)c2csc(NC(=O)Cc3ccccc3)n2)cc1 (configuration not stated) | -12.1%
Cc1ccc(S(=O)(=O)N2CCC(N3CCCCCC3)CC2)cc1 | -10.2%
COc1ccc(OC)c(/C=N/NC(=O)c2ccc[n+](CC(=O)c3ccccc3)c2)c1 | -5.56%
Cc1ccc(C(=O)Nc2c(-c3ccccc3)[nH][nH]c2=O)cc1 | 3.7%
COC(=O)C[C@@H]1C=C[C@@H](NS(=O)(=O)c2cccc(OC)c2)[C@@H](CO)O1 | -2.42%
COC(=O)c1scc(S(=O)(=O)C(C)(C)C)c1-n1cccc1 | 5.88%
Cc1cc(C)nc(N/N=C/c2c(CO)cnc(C)c2O)n1 | -75.1% (active)
C=CCn1c(COc2cccc3cccnc23)nnc1SCC(=O)OC | 0.499%
O=S1(=O)CCN(Cc2ccccc2)CC1 | -0.459%
CCOC(=O)c1cc2cc(OC)ccc2n1C1CCN(C)CC1 | 1.46%
C/C(=N\NC(=O)c1ccccc1F)c1ccccn1 | -91.6% (active)
O=C(COc1ccc(Cl)cc1)NCc1nnc(SCC(=O)NCC2CCCO2)o1 (configuration not stated) | 17.7%
COCCNC(=O)C1C(=O)Nc2ccccc2C(=O)N1c1ccc2c(c1)OCCO2 (configuration not stated) | 7.33%
CCCc1nc2ccccc2n1C(C)C(=O)NC(C)(C)C (configuration not stated) | -4.69%
CC(C)(C)C(=O)c1c(N)[nH]c(C(=O)c2ccccc2)c1-c1ccc(F)cc1 | -8.67%
CC1CN(S(=O)(=O)c2cccc(C(F)(F)F)c2)CN1C(=O)N1CCOCC1 (configuration not stated) | -0.306%
COc1ccc(NC(=O)CCCNC(=O)Cn2cnc3sc4c(c3c2=O)CCCC4)cc1OC | -5.21%
S=c1nc2ccccc2c2nc(-c3cccnc3)[nH]n12 | -8.27%
Cc1cccc(C)c1NC(=O)CN1CCN(c2ccc(F)cc2)CC1 | -0.798%

Source: PubChem BioAssay AID651725 (National Center for Advancing Translational Sciences (NCATS), 2012)
